This passage reports cell event count results from PubChem BioAssay AID1076 (NMMLSC, 2008).

SMILES strings stand for the structures. Calls of active or inactive are those of the source.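 The calls were made as follows: active = cell event count below 40, meaning activity score above 60 where score is 100 minus count; inactive = the rest.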

A short description of this experiment: LNCaP cell loss by flow event count, confirmation, cytotoxicity control for prostate differentiation activator project, single point (AID 1076).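 Also: counts scatter-gated live cells after medium removal discards detached dead cells.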 Particulars: flow cytometry event count, 4 d, at 100 µM, hits give low values. In general terms: In flow cytometry, cells or beads pass a laser one at a time.
Take `COc1ccc2cc3cc(C(=O)Nc4ccccc4N4CCN(C)CC4)oc3nc2c1`: the cell event count was 41 (inactive).

`Cc1ccc(NC(=O)N2CCCN(Cc3ccc(F)cc3)C2)cc1C`: the cell event count is 13 (inactive).

As for `CCOC(=O)N1CCC(NC(=O)c2cc3c(-c4ccccc4F)nn(C)c3s2)CC1`, the cell event count is 60 (inactive).

Turning to `Cc1cc(=O)n2nc(N3CCCC(C(=O)NCc4ccco4)C3)sc2n1` (stereo not drawn), the cell event count is 325 (inactive).

Turning to `Cc1nc2ncnn2c(C)c1CCC(=O)NCCCN1CCN(c2cccc(Cl)c2)CC1`, the cell event count was 95 (inactive).

Consider `CCOC(=O)C1=C(O)CCn2c1nc1ccccc12`, for which the cell event count is 206 (inactive).

Consider `C=CCn1c(=N)n(CC(O)COc2ccccc2OC)c2ccccc21` (stereo not drawn), for which the cell event count was 29 (inactive).

As to `COc1ccc2c(c1)CCc1c(C(=O)Nc3cc(C)n(Cc4ccc(Cl)cc4)n3)noc1-2`, the cell event count is 43 (inactive).

Regarding `CCc1nnc(NC(=O)CSc2nc3ccccc3s2)s1`, the cell event count is 209 (inactive).

For `COc1ccc(S(=O)(=O)CCC(=O)O)cc1`, the cell event count is 153 (inactive).

On to `COc1ccccc1NC(=O)c1nc[nH]c1C(=O)Nc1ccccc1OC`, for which the cell event count is 103 (inactive).

For `CC(C)(O)c1cn(-c2nonc2N)nn1`, the cell event count was 249 (inactive).

Regarding `O=c1cc(-c2ccccc2)[nH]c2ccccc12`, the cell event count was 9 (active).

Consider `COc1ccccc1N1CCN(c2nc3ccccc3nc2C(C#N)C(=O)OC(C)C)CC1` (stereo not drawn), for which the cell event count is 110 (inactive).

Take `CC1CCCCN1CCNC(=O)c1ccc2c(=O)n(CCc3ccccc3)c(=O)[nH]c2c1` (stereo not drawn): the cell event count was 168 (inactive).

Take `Cc1oc(-c2cccc(Cl)c2)nc1CN1CCCC(C(=O)NCCCN2CCOCC2)C1` (stereo not drawn): the cell event count was 22 (inactive).

Consider `Cc1cc(=O)c2ccccc2[nH]1`, for which the cell event count is 143 (inactive).

Take `CCn1c(=O)cc(OCC(=O)NCCCN2CCN(c3cccc(Cl)c3)CC2)c2ccccc21`: the cell event count is 20 (inactive).

`CCc1ccc(-c2nc(CN3CCC(C(=O)N4CCN(c5ccccn5)CC4)CC3)c(C)o2)cc1`: the cell event count was 10 (inactive).

For the compound `CCOC(=O)c1ccc(NC(=O)Nc2ccc3c4c(cccc24)C(=O)N3CC)cc1`, the cell event count is 70 (inactive).

Consider `COc1ccc(-c2noc(CCC(=O)NCCCN3CCC(C)CC3)n2)cc1`, for which the cell event count was 63 (inactive).

Consider `COc1ccc(CC(=O)Nc2ccc(-c3nnc(-c4ccc(C)cc4)o3)cc2)cc1`, for which the cell event count is 24 (inactive).

Consider `Cn1c(C(=O)NCCN2CCN(c3ccccc3F)CC2)cc2c(=O)n(C)c3ccccc3c21`, for which the cell event count is 2 (inactive).

As for `Cc1cc(NC(=O)CSc2nnc(Cn3c(=O)sc4ccccc43)n2-c2ccccc2C)no1`, the cell event count was 200 (inactive).

On to `Cc1ccc2c(c1)-c1c(cnn1CC(=O)Nc1ccccc1N1CCN(C)CC1)CO2`, for which the cell event count was 73 (inactive).

As for `CCOC(=O)N1CCN(C(=O)C2CCCN(Cc3nc(-c4ccc(Cl)cc4)oc3C)C2)CC1` (stereo not drawn), the cell event count is 10 (inactive).

Turning to `Cc1nnc(NCc2n[nH]c(=O)c3ccccc23)c2ccccc12`, the cell event count is 47 (inactive).

In the case of `CCC(=O)N(Cc1ccco1)c1nc(-c2cc(OC)ccc2OC)cs1`, the cell event count is 227 (inactive).

Regarding `Cc1ccc(S(=O)(=O)NCCCCC(NC(=O)OC(C)(C)C)C(=O)O)cc1` (stereo not drawn) (tested in a mixture with another compound), the cell event count is 203 (inactive).

For the compound `CS(=O)(=O)c1nc(-c2cccs2)cc(C(F)(F)F)n1`, the cell event count is 53 (inactive).

Take `COc1cccc(-c2cc(C(=O)N3CCCc4ccccc43)no2)c1`: the cell event count is 9 (inactive).

As to `CCOc1ccc(-c2cc(C(=O)NCCCN3CCN(CC)CC3)c3ccccc3n2)cc1`, the cell event count is 39 (inactive).

Turning to `Cc1ccccc1-c1nc(CN2CCC(C(=O)N3CCN(c4ccccn4)CC3)CC2)c(C)o1`, the cell event count is 73 (inactive).

Take `Cn1c(=O)cc(SCC(=O)NCCCN2CCN(c3ccccc3F)CC2)c2ccccc21`: the cell event count is 166 (inactive).

Consider `COc1ccc2c(c1OC)C(=O)N(C(C)C(=O)O)C2=O` (stereo not drawn), for which the cell event count is 56 (inactive).

Take `Cc1oc(-c2ccc(Cl)cc2)nc1CN1CCCC(C(=O)NCCCN2CCOCC2)C1` (stereo not drawn): the cell event count is 42 (inactive).

With `CCN1CCN(c2ncc(C(=O)Nc3cc(Cl)c(OC)cc3OC)c3ccccc23)CC1`, the cell event count was 41 (inactive).

Take `CN(C)c1ccc(CNC2CC(C)(C)NC(C)(C)C2)cc1`: the cell event count is 130 (inactive).
